Source: the supplement of paper PMC3334620
Whole data set: some 33,000 sequences, median “E-score (-0.5 to 0.5)” near -0.01, cut for the highest 2% near 0.26. Only a selection was taken, and the highest values are over-represented in it overall.

These sequences were tested against Ste12 (UniProt P13574) (assay: PBM E-score (8-mer binding enrichment) (E-score (-0.5 to 0.5)); higher = stronger / more preferred TF binding). Details: protein concentration: 200 nM; construct: GST-DNA-binding domain.
Outline: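 Masliner-normalised scans of fluorescent anti-GST signal were the basis for scoring. That signal came from GST-tagged yeast transcription factors applied at about 100-200 nM to double-stranded universal all-10-mer Agilent arrays on fresh or once-stripped slides. Each ungapped eight-base word, pooled with its reverse complement, received an E-score from the Universal PBM Analysis Suite.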

Sequence of UniProt P13574 (P13574 whole entry, the tested form may be a part): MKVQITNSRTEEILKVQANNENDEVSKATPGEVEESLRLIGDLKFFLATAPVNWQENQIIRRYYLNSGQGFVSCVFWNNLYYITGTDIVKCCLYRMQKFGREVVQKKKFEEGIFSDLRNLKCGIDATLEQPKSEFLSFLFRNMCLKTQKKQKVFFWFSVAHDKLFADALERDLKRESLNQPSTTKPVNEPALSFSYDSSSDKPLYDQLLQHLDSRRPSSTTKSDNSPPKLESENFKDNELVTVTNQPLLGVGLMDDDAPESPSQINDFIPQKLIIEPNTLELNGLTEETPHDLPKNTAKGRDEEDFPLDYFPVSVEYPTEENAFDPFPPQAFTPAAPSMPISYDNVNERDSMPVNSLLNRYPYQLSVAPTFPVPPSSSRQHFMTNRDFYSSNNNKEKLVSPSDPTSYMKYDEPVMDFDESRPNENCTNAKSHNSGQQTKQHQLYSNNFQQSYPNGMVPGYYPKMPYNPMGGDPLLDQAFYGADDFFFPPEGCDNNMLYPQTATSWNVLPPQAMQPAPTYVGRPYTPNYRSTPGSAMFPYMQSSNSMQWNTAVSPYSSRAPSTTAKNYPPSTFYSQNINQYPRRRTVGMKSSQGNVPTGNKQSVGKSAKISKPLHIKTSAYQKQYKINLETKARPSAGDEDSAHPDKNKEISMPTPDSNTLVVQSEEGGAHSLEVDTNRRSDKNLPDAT

| Sequence | PBM E-score |
| --- | --- |
| GGAAACAC | 0.225 |
| GAACAAAC | 0.181 |
| GGTTTTAA | 0.298 |
| ATATGCTC | 0.0529 |
| AAGTAGTG | -0.075 |
| AACGTGGT | -0.0847 |
| TGTAAAAA | 0.334 |
| CGTGAAAA | 0.22 |
| CTAAAACC | 0.192 |
| AATAAAAT | 0.183 |
| ACCAATTA | 0.199 |
| TATTTGCA | 0.0371 |
| CACAAAGC | 0.0779 |
| AATGTTTG | 0.0124 |
| ATGATAAA | 0.209 |
| TCGATACA | 0.19 |
| ATCTCTTA | 0.197 |
| CTTTCGAA | 0.0433 |
| GGGGCTAA | -0.0575 |
| GGAAAAGA | 0.05 |
| GGAGGGGA | 0.366 |
| ACCTGCAA | -0.0499 |
| ATATTTAA | 0.347 |
| ACCAGACG | -0.174 |
| ATGTCTAA | 0.0254 |

| Sequence | PBM E-score |
| --- | --- |
| TCTTGAAA | 0.308 |
| AAATGATT | 0.197 |
| GAAACACA | 0.408 |
| ACTTTTAG | 0.101 |
| GAAACGGC | 0.229 |
| GTTACAAC | 0.289 |
| AAAATGAT | 0.317 |
| ATAAATTG | 0.321 |
| ATATAAAT | 0.279 |
| CATTGACG | 0.0435 |
| CAAACGCC | 0.0326 |
| ACGCTGCC | -0.108 |
| GACATTAA | 0.173 |
| CACCATAG | -0.041 |
| ACCCCTGA | 0.128 |
| CAATACAC | 0.0704 |
| GTATGGAC | -0.0968 |
| CCACTGAC | -0.126 |
| ACGCCACG | -0.182 |
| AAAACAGA | 0.295 |
| GGATAAAA | 0.279 |
| AGGTTTTG | 0.0633 |
| GCGTGAAC | -0.0471 |
| AAACATAG | 0.205 |
| AACGAAAT | 0.169 |

| Sequence | PBM E-score |
| --- | --- |
| ATAGGATG | 0.149 |
| AGATTATC | -0.0475 |
| CCCCTAGG | -0.254 |
| AAACAAAC | 0.263 |
| CAACAGTG | 0.104 |
| TGCCTGAA | -0.0642 |
| GCGTTTCA | 0.476 |
| ACCATCGC | 0.0245 |
| CCAAAACG | 0.254 |
| AACGCCCT | -0.0731 |
| GCCTAAAC | -0.125 |
| TAGATGAA | 0.279 |
| CCCCAAGC | 0.176 |
| ACAATGGC | 0.0105 |
| GTGTCTCA | 0.338 |
| CTGCGCCC | -0.239 |
| ATGTTTGA | 0.337 |
| ATATTTAC | 0.219 |
| CTGGGGGC | -0.233 |
| CAGCGTCG | -0.0332 |
| GGTCCAGA | -0.0878 |
| ATAAAACA | 0.368 |
| ATATATAA | 0.273 |
| ATGATGGG | -0.0865 |
| AAAAAGCC | 0.229 |

| Sequence | PBM E-score |
| --- | --- |
| AAACAATT | 0.112 |
| CGTGTTTA | 0.0319 |
| CAAACAAA | 0.149 |
| ATTAGGAC | -0.179 |
| GAGAGAGA | -0.0897 |
| ATAAATGA | 0.189 |
| ATATTCAT | 0.227 |
| CTACCCTC | -0.0776 |
| CAGTGTGC | -0.187 |
| ACGCTAGA | -0.209 |
| ACAAAATA | 0.0836 |
| CAGGTTTA | 0.0837 |
| GTCCACCA | -0.342 |
| AATGAATG | 0.292 |
| CTAACCTC | -0.0539 |
| TAAACGTA | -0.115 |
| GTTTCAAA | 0.47 |
| CTCTAAAA | 0.0605 |
| ATACTAGG | 0.119 |
| GCCCTCAA | -0.23 |
| ATTAAATA | 0.292 |
| CAGTTTCC | 0.0749 |
| GACAGCCC | -0.085 |
| GCCGCAGC | 0.00254 |
| AGACTACC | -0.179 |

| Sequence | PBM E-score |
| --- | --- |
| GTTGCGAA | 0.093 |
| AGACATAA | 0.101 |
| CACGAAAA | 0.243 |
| GTACCGAA | 0.0964 |
| GAAAAATC | 0.201 |
| AAAAGTTT | 0.283 |
| AACAGAAG | -0.0718 |
| ACCCTCCA | -0.0426 |
| CGCCCACA | 0.197 |
| GCATGATA | 0.0794 |
| ACGCAGGG | -0.0649 |
| ATTTTAAC | 0.19 |
| GATGATGC | -0.125 |
| AAATAATC | 0.171 |
| AACAGCAG | 0.0314 |
| GCCGAACC | 0.0313 |
| GACATAGA | 0.0743 |
| CAAAGAAA | 0.214 |
| GAGCGAGC | -0.00859 |
| CTGGTCGA | -0.196 |
| CTGGGGTA | -0.145 |
| GTTCAAAA | 0.107 |
| ACCGCCCT | -0.00709 |
| CCCTTAGC | -0.0617 |
| CCGCGGCC | 0.174 |

| Sequence | PBM E-score |
| --- | --- |
| GCACAAAA | 0.165 |
| TATTTCAA | 0.282 |
| GATAGAAC | 0.0461 |
| AAGTTTTA | 0.287 |
| GCAAACAA | 0.146 |
| CGAAAAAC | 0.0959 |
| ACTCTCCG | -0.0208 |
| ACCAAAAA | 0.27 |
| GAAATTGA | 0.12 |
| ATATAAAA | 0.307 |
| ATTACAAA | 0.165 |
| AAATTCTC | 0.105 |
| GGAGGGAA | -0.0917 |
| CCAAACGA | 0.0156 |
| GAAACGCC | 0.288 |
| TAACGCGA | 0.0877 |
| ATTAAACC | 0.156 |
| AGTAGGCG | -0.256 |
| TTAAATAA | 0.249 |
| AGCTTGAG | -0.164 |
| ACTTTAAG | 0.225 |
| CGAATGAA | 0.084 |
| CTTTCTTA | 0.0052 |
| GACTCTAA | 0.115 |
| AAATAATT | 0.294 |

| Sequence | PBM E-score |
| --- | --- |
| CAAACGAA | 0.101 |
| CGATTAAA | 0.073 |
| CCCTCCCG | 0.0504 |
| GTTCAGTA | -0.0836 |
| TAAATATA | 0.321 |
| AGGCCAGC | -0.157 |
| CCGCGCGA | 0.169 |
| AAATAAAA | 0.291 |
| CACGTGGG | -0.129 |
| CGTGGCGC | -0.1 |
| TTGATAAA | 0.277 |
| ATAAATTC | 0.102 |
| ATTAATCC | 0.0655 |
| ATTTGTAG | 0.127 |
| CACAACTA | 0.153 |
| CCTAGACG | -0.134 |
| AAGTTTCA | 0.437 |
| AACTTTCT | 0.128 |
| ACAGTTGC | -0.0387 |
| GTTTCACA | 0.447 |
| GACTTAGA | -0.272 |
| CGTTTTAG | 0.215 |
| CTGGCATC | -0.283 |
| TTAAACAA | 0.123 |
| AATTAAAC | 0.241 |
